Our source for the AC50 and activity, negative = inhibition values is PubChem BioAssay AID1851 (National Center for Advancing Translational Sciences (NCATS), 2009).

Out of some 16,000 compounds screened, about 5,800 (36%) were called active. About 23% were inconclusive and are not listed. The list shows a part of the results. A number with no mark means an inactive call. Calls come from the whole dose curve; as a rule, active = well fitted curve in the direction sought with a large enough effect; inconclusive = small, poorly fitted or top-dose-only effect, or effect the other way; inactive = no such curve, though single readings can be large or run the other way.
% is set by controls: 0 for no effect and ±100 for the full control effect.

The target of this assay is Cytochrome P450 2C19 (Homo sapiens) (UniProt P33261). Description: Cytochrome panel assay with activity outcomes. As to conditions: recombinant CYP, pro-luciferin dealkylation, luminescence, p450-cyp2c19; series mostly up to 57.1 µM.
Chain of Cytochrome P450 2C19 (Homo sapiens) (P33261 whole entry, looked up): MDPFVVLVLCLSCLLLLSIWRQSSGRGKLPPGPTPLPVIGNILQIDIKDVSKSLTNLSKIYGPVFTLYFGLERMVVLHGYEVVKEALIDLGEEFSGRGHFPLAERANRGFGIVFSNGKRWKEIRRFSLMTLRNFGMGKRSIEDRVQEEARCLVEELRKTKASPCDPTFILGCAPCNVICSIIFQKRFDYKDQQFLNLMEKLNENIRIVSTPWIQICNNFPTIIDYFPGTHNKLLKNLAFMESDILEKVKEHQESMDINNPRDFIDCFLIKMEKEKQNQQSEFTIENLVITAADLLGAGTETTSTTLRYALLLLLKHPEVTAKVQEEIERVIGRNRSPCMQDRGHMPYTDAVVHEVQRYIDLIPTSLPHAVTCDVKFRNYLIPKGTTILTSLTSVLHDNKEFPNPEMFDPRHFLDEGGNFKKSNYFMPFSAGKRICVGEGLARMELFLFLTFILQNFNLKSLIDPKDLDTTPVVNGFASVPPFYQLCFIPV
In general, AC50 refers to the concentration giving half of the maximal activity seen. In the case of `COc1ccccc1CN1CCC2(CC1)CCN(C(C)=O)CC2`, the AC50 result is “inactive”. In the case of `O=S(=O)(c1cccc2c(Cl)cccc12)N1CCCNCC1`, the AC50 result was “inactive”. `CN(C)c1ncc2ncc(=O)n(Cc3cccs3)c2n1`: the AC50 was 10 µM (active). Same read-out and setting: the figure for `C[C@H](N)C(=O)OC(C)(C)Cc1ccc(Cl)cc1` is 3.98 µM (active). For `O=C1C=C[C@@H](O)[C@H]2[C@@H]3C(=O)N(c4cccc(Oc5ccccc5)c4)C(=O)[C@@H]3CC[C@H]12`, the activity, negative = inhibition was -33.5% [at 11.4 µM].

On to `CCN1CCN(CCCNC(=O)c2cc3cc4ccc(OC)cc4nc3o2)CC1`, for which the AC50 result is “inactive”. With `Cc1ccccc1-c1nc(Nc2ccncc2)c2ccccc2n1`, the AC50 entry was “inactive”. On the same count and under the same terms, the value for `CCOC(=O)C1=C(CN2c3ccccc3CC2C)NC(=O)NC1c1ccccc1` (centres undefined) was 7.08 µM (active); that for `CN(C)CCN(Cc1ccc(Cl)cc1)c1ccccn1` was 6.31 µM (active). Turning to `Cc1ccc(C(=O)CNc2nc3c(c(=O)[nH]c(=O)n3C)n2Cc2ccccc2)cc1`, the half-maximal activity concentration (AC50) was 5.62 µM (active). Same read-out and setting: the entry for `CS(=O)(=O)N1CCC2(CCCN(c3ncccn3)C2)CC1` is “inactive”. With `Cc1noc(C)c1C(=O)N1CCC2(CCCN(Cc3ccccc3)C2)CC1`, the AC50 entry is “inactive”. On the same count and under the same terms, the entry for `O=C(c1cc(C(F)(F)F)cc(C(F)(F)F)c1)N1CCC2(CC1)CN(c1ccncc1)C2` is “inactive”; for `CCN(CC)CCc1nc(-c2ccccc2)no1` it is “inactive”; for `CCOc1ccc(N(C(C)C(=O)N/N=C(\C)c2cccc(NC(=O)c3ccccc3)c2)S(C)(=O)=O)cc1` (centres undefined) it is 3.98 µM (active). The same measure, in the same setting: the value for `CCn1c(CC(=O)Nc2ccc(C)cc2)nnc1SCC(=O)NCCc1ccccc1` was 22.4 µM (active); that for `N#Cc1ccccc1NC(=O)Nc1cccs1` was “inactive”. On to `CCCCCCCCCCCCCC(=O)O[C@H](CC(=O)O)C[N+](C)(C)C`, for which the AC50 result is “inactive”. In the case of `c1ccc(/C(=N/Nc2nc3ccccc3s2)c2ccccn2)cc1`, the activity, negative = inhibition was -42.9% [at 11.4 µM]. On to `CN=C1N[C@H](c2ccccc2)N(c2ccccc2)S1`, for which the AC50 entry is “inactive”.

With `CCCn1c(-c2ccccc2)nc2c(=O)n(C)c(=O)[nH]c21`, the AC50 entry is “inactive”. On the same count and under the same terms, the entry for `CN(C)c1ncnc2ccc(-c3cccnc3)cc12` is “inactive”. Same read-out and setting: the figure for `Cc1c(Cl)c([N+](=O)[O-])nn1Cc1ccc(C(=O)N/N=C\c2cccc(Br)c2)o1` is 1.12 µM (active); for `O=C(Cn1cc(C(=O)c2ccco2)c2ccccc21)NCc1ccco1` it is 2.24 µM (active); for `Cc1ccc(C(CC(N)=O)c2ccco2)cc1` (centres undefined) it is 14.1 µM (active). `COc1ccc(COC(=O)N/N=C2/C[C@@H](O)[C@@H](O)[C@@H]3[C@@H]4C(=O)N(c5cccc(Oc6ccccc6)c5)C(=O)[C@H]4CC[C@@H]23)cc1`: the activity, negative = inhibition is 20.4% [at 11.4 µM]. As for `c1ccc(NCCSc2nc3ccccc3s2)cc1`, the AC50 is 0.398 µM (active). On the same count and under the same terms, the value for `Cc1cc([N+](=O)[O-])ccc1NCc1ccccc1` was 2 µM (active); that for `Cc1ccc2nc(NC(=O)CSCC(=O)OCC(=O)c3ccc(Br)cc3)sc2c1` was 8.91 µM (active).

Turning to `CC(C)(C)C(=O)NNC(=O)CCCOc1ccc(Cl)cc1Cl`, the AC50 is 11.2 µM (active). The same measure, in the same setting: the value for `CN(C)CCO[C@](C)(c1ccccc1)c1ccccn1` was “inactive”.

Regarding `Cc1ccc(S(=O)(=O)NC(=O)OC23COCN2COC3)cc1`, the activity, negative = inhibition is 12.8% [at 11.4 µM].

In the case of `CCN1CCN(Cc2ccc(NC(=O)Nc3cccs3)cc2)CC1`, the AC50 result is “inactive”. Consider `NC(N)=N/N=C(\c1ccc(Cl)cc1)C1CC1`, for which the activity, negative = inhibition is -27.1% [at 11.4 µM]. Consider `Cc1c(NCc2cc(Cl)ccc2O)c(=O)n(-c2ccccc2)n1C`, for which the half-maximal activity concentration (AC50) is 5.62 µM (active). As for `COCCn1c(=O)c(-c2ccc(OC)cc2)nc2cnc(N3CCNCC3)nc21`, the AC50 entry was “inactive”. In the case of `O=C1NC(=S)N/C1=C/c1cccc([N+](=O)[O-])c1O`, the AC50 entry was “inactive”. On the same count and under the same terms, the value for `O=S(=O)(NCc1cccnc1)c1ccc(Cl)nc1` was 31.6 µM (active); that for `c1ccc(-c2nnc(SCCC3OCCCO3)o2)cc1` was 5.01 µM (active); that for `O=C(c1ccccc1)c1ccc2n1CC[C@H]2C(=O)O` was “inactive”.

With `CC(=O)NCCNc1cc(-c2ccccc2C)ncn1`, the AC50 result is “inactive”.

For the compound `COc1cccc(-c2ccc3ncnc(NC4CC4)c3c2)c1`, the AC50 is 1.26 µM (active). Regarding `CCC(C)NC(=O)C1CCN(C(=O)c2ccccc2)CC1` (centres undefined), the AC50 result was “inactive”. Same read-out and setting: the figure for `CC(C)Cn1c(-c2nn(C)cc2Cl)n[nH]c1=S` is 15.8 µM (active); for `CC(C)C[C@H](NC(=O)[C@@H](O)[C@H](N)Cc1ccccc1)C(=O)O` it is “inactive”; for `Cc1cc2ccccc2nc1SCC(=O)Nc1nc(-c2ccccc2)cs1` it is “inactive”.

Turning to `CCC1(c2ccccc2)C(=O)NCNC1=O`, the AC50 result was “inactive”. As for `O=C1Cc2c([nH]c3ccc(Br)cc23)-c2ccccc2N1`, the AC50 entry is “inactive”. Consider `O=C(Nc1ccc(OC(=O)c2cccnc2)cc1)c1cccnc1`, for which the AC50 result is “inactive”.

On to `Cc1cc(NC(=O)c2ccco2)ccc1-n1cnnn1`, for which the AC50 is 17.8 µM (active). Same read-out and setting: the value for `Nc1nnnn1/N=C\c1ccc(Cl)c([N+](=O)[O-])c1` was 0.2 µM (active); that for `COc1ccc(C2CC(=O)c3cnc(Nc4cc(C)cc(C)c4)nc3C2)cc1` (centres undefined) was 11.2 µM (active). Take `C[C@@]1(C(NC(=O)Cc2ccc(C(F)(F)F)cc2)c2ccc(-c3ccccc3)cc2)C[C@H]1C1CCCCC1` (some centres undefined): the AC50 entry is “inactive”. The same measure, in the same setting: the entry for `COCCN(CCOC)S(=O)(=O)c1ccc(C(=O)Nc2nc(C)c(C(C)=O)s2)cc1` is “inactive”. Take `CS(=O)(=O)Nc1cccc(-c2nc(N3CCNCC3)c3ccccc3n2)c1`: the AC50 entry is “inactive”.

Consider `CC(C)CCNC(=O)C12CN(Cc3ccccc3)CC1C(c1cccc([N+](=O)[O-])c1)=NO2` (centres undefined), for which the concentration at half-maximal activity (AC50) was 3.55 µM (active). Same read-out and setting: the figure for `COC(=O)[C@@H]1CC[C@H](C)[C@@H](c2ccc(C)cc2)N1C(=O)c1ccc(/C=N\OC[C@@H]2O[C@H](c3ccccc3)C=C[C@@H]2Oc2ccc(OC)cc2)cc1` is 0.0501 µM (active). The same measure, in the same setting: the value for `NS(=O)(=O)c1cc2c(cc1Cl)N[C@@H](CC1CCCC1)NS2(=O)=O` was “inactive”. Consider `COC(=O)c1c(NC(=O)c2ccco2)sc2c1CCC2`, for which the AC50 is 4.47 µM (active). Consider `O=C(Nc1ccc(Cl)cc1)OCc1cc(-c2ccccc2Cl)on1`, for which the AC50 was 0.316 µM (active). Regarding `CC(=O)[C@H]1CC[C@H]2[C@@H]3C=CC4=CC(=O)CC[C@@]4(C)[C@H]3CC[C@]12C`, the AC50 was 1 µM (active). For the compound `CCC(C)(C)n1nnnc1C(c1ccc(C)cc1)N1CCC(C)CC1` (centres undefined), the half-maximal activity concentration (AC50) is 14.1 µM (active). The same measure, in the same setting: the value for `NNC(=O)CNC(c1ccccc1)c1cc(Br)ccc1NC(=O)c1ccccc1Br` (centres undefined) was 7.08 µM (active). Still for that read-out and setting: the value for `CCOC(=O)Nc1ccc(C(=O)Oc2ccccc2)c(O)c1` was 3.55 µM (active); that for `COC(=O)[C@H](N)Cc1ccc(Cl)cc1` was “inactive”; that for `Cc1cc(NC(=O)CSc2ccc3nnc(-c4ccc(F)cc4)n3n2)no1` was “inactive”. On the same count and under the same terms, the entry for `CC(=O)c1cnc2cc(C)nn2c1C` is “inactive”.

Turning to `O=C1CC[C@H](N2C(=O)c3ccccc3C2=O)C(=O)N1`, the AC50 result was “inactive”. On the same count and under the same terms, the entry for `CC(C)OC(=O)CC12CN(C)CC(CC(=O)OC(C)C)(CN(C)C1)C2=O` is “inactive”.

Take `O=C(COc1ccc(Cl)cc1)Nc1ccc(N2CCN(C(=O)c3ccco3)CC2)cc1`: the AC50 result is “inactive”. Turning to `Cc1cc(NC(=O)c2c(F)cccc2F)n(-c2nc3ccccc3[nH]2)n1`, the AC50 is 11.2 µM (active). Consider `CC(=O)N1CCN(C(=O)CC2OC(=O)c3ccccc32)CC1` (centres undefined), for which the AC50 is 1.78 µM (active). Turning to `COc1ncc2ncc(=O)n(C)c2n1`, the AC50 result is “inactive”. In the case of `O=C1c2ccccc2NC(c2ccc(Cl)cc2Cl)N1O` (centres undefined), the AC50 is 5.62 µM (active). In the case of `COC(=O)[C@H](C)[C@H]1C[C@]1(C)[C@H](NC(=O)OCc1ccccc1)c1ccccc1`, the half-maximal activity concentration (AC50) is 0.251 µM (active). On the same count and under the same terms, the figure for `COc1ccc2cc3cc(C(=O)NCCN4CCN(c5ccccc5F)CC4)oc3nc2c1` is 28.2 µM (active).

In the case of `Cc1c(C(=O)NN2CCOCC2)nn(-c2ccc(Cl)cc2Cl)c1-c1ccc(I)cc1`, the AC50 was 7.94 µM (active). Take `CCC(C)NC(=O)Cn1cnc2sc(C)cc2c1=O` (centres undefined): the AC50 entry was “inactive”. On to `COc1ccc(NC(=O)N2CC[C@@]3(CCCN(C(=O)c4cccn4C)C3)C2)cc1`, for which the AC50 result was “inactive”. On to `Cc1ccc2nc(Cc3ccc(N)cc3)[nH]c2c1`, for which the AC50 is 3.55 µM (active). As to `Clc1ccc2c(N3CCC(CCC4CCN(c5ncnc6cc(Cl)ccc56)CC4)CC3)ncnc2c1`, the activity, negative = inhibition was -1.06% [at 11.4 µM]. Take `CCOC(=O)c1c(NC(=O)Cn2cc([N+](=O)[O-])cn2)sc2c1CCC2`: the AC50 is 2 µM (active). Still for that read-out and setting: the value for `COn1c(SCc2ccc(C)cc2C)nc2ccccc2c1=O` was 3.55 µM (active); that for `S=C(S)O[C@@H]1C[C@@H]2C[C@H]1[C@@H]1CCC[C@H]21` was 15.8 µM (active); that for `C#C[C@@]1(O)CC[C@@H]2[C@@H]3CCC4=C(CCC(=O)C4)[C@H]3CC[C@]21C` was 0.0631 µM (active).

As to `CCn1cc(C(=O)O)c(=O)c2cc(F)c(N3CCN[C@@H](C)C3)c(F)c21`, the AC50 entry is “inactive”. Same read-out and setting: the value for `NS(=O)(=O)c1ccc(NCc2ccccc2OCc2ccccc2F)cc1` was 6.31 µM (active); that for `Cc1ccc(SCCNC(=O)c2ccc(C)c(S(=O)(=O)Nc3ccccc3C)c2)cc1` was 2.51 µM (active). For `CCc1n[nH]c(=S)n1/N=C/c1ccc2c(c1)OCO2`, the AC50 result is “inactive”. With `O=C(Nc1cccc(F)c1)N1CCCC2(CCN(C(=O)c3cc(C(F)(F)F)cc(C(F)(F)F)c3)CC2)C1`, the AC50 result was “inactive”.

`CC(=O)OC[C@@H]1O[C@H](C/C=N\OC[C@@H](C)[C@H](OCc2ccccc2)C(C)C)C=C[C@@H]1OC(C)=O`: the activity, negative = inhibition was -16.1% [at 11.4 µM]. As for `CN(C)S(=O)(=O)Oc1ccsc1C(=O)Nc1ccc(Cl)cc1`, the AC50 is 0.891 µM (active). Still for that read-out and setting: the figure for `CCOc1ccc(OCCOCCN2CCc3ccccc3C2)cc1` is 14.1 µM (active); for `Cc1cccc(CNc2ncncc2-c2ccccc2Cl)c1` it is 1 µM (active).
